Screening data as filed in PubChem BioAssay.
A selection: hits, their analogues and other compounds. The true share with any hit is near 1.5%.
NTR1 agonist: agonists of human NTR1, primary screen, imaging, U2OS cells, beta-arrestin-GFP, high content. Neurotensin receptor type 1 (Homo sapiens), P30989. NTR1-U2OS beta-arrestin-GFP spot imaging, agonist mode. activation, % at 20 µM. 0.17% of 330,000 active. AID 493036, 2011;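 active = activation at or above 40% of the spot to cytoplasm intensity ratio, with at least 20 cells analyzed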;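 note: 0% = DMSO without peptide and 100% = 100 nM NTR1 peptide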
TLR4-MyD88 BLA: inhibitors of TLR4-MyD88 association in cells, primary screen, cell-based, HeLa CL3-4, BLA complementation, FRET ratio. HeLa CL3-4 TLR4/MyD88 BLA complementation. Toll-like receptor 4 (Homo sapiens) + Myeloid differentiation primary response protein …. inhibition, % at 8.4 µM. AID 861, 2007. 0.18% of 200,000 active; in the data active = inhibition above about 25%;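 note: 0% = vehicle and 100% = reference inhibitor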
ABHD5-PLIN5 inh: ABHD5-PLIN5 interaction inhibitors, primary screen, cell lysate, split luciferase complementation, luminescence; AID 602281, 2012; inhibition, % at 4 µM; 0.78% of 360,000 active; Split G. princeps luciferase complementation, 4 h; Perilipin-5 (Homo sapiens) + 1-acylglycerol-3-phosphate O-acyltransferase ABHD5 (Homo …;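 active = inhibition above the mean inhibition across every tested compound plus 3 SD, cut at about 22% in these data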;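 note: 0% = DMSO only wells and the 100% control is not disclosed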
TLR9-MyD88 block: inhibitors of TLR9-MyD88 association in cells, primary screen, cell-based, CHO, BLA complementation, fluorescence. Toll-like receptor 9 (Homo sapiens) + Myeloid differentiation primary response protein …. CCF4 FRET ratio. inhibition, % at 4.98 µM. 0.21% of 340,000 active;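 active = inhibition above the mean over all tested compounds plus 3 SD, cut at about 21% in these data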;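 note: 0% = DMSO only wells and 100% = clavulanate BLA inhibitor control wells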
Beta2AR agonist: beta2AR agonists driving receptor internalization, primary screen, cell-based, FAP fluorogen, flow cytometry; Am2.2-beta2AR cells; response, % (test concentration not listed); 0.43% of 340,000 active; AID 504454, 2011;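 active = response above a set limit, near 3 SD of response in nonfluorescent compounds, cut at about 42% in these data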
NOD2 RIPK2 PPI: NOD2-RIPK2 binding disruptors in cells, primary screen, fluorescence, CHO cells, BLA complementation. CCF4 ratio. AID 624267, 2012. inhibition, % at 4.98 µM. 0.38% of 360,000 active. Receptor-interacting serine/threonine-protein kinase 2 (Homo sapiens), O43353; in the data active = inhibition above about 21%;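 note: 0% = vehicle only and 100% = reference blocker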
Target sequence (O43353 whole entry, looked up): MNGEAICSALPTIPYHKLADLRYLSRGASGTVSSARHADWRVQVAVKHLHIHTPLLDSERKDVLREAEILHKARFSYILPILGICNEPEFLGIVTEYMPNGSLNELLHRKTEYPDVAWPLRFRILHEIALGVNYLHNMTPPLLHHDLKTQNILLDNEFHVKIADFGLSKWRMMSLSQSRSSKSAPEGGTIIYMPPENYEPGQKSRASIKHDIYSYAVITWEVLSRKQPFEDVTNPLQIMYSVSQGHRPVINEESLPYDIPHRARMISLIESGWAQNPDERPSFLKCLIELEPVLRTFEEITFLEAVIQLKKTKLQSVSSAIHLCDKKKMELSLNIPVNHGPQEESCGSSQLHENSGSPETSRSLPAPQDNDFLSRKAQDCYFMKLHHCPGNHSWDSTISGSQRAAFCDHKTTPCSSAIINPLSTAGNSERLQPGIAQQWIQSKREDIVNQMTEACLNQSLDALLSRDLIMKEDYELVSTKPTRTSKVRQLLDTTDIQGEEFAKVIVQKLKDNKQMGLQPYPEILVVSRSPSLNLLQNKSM
TLR4 MyD88 cnf: TLR4-MyD88 association inhibitors, retest, confirmation, cell-based, HeLa CL3-4, BLA complementation, FRET ratio. 50% of 350 active. AID 941, 2007. inhibition, % at 8.4 µM. CCF4 FRET ratio. shares compounds with TLR4-MyD88 BLA;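 active = mean inhibition across three repeat runs above about 25% carried over from the earlier screen, limit read from the data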;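 note: plate controls were DMSO only for no effect and clavulanic acid blocking BLA at full dose for full effect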
BLA inh HeLa: beta-lactamase inhibition flagged in TLR4-MyD88 counter-screen. inhibition, % at 8.4 µM. HeLa BLA reporter, CCF4 FRET ratio. shares compounds with TLR4-MyD88 BLA. 63% of 350 active;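 active = mean inhibition over three repeats above about 26% taken from the earlier screen, limit read from the data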;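 note: HeLa cells stably expressing beta-lactamase reporter as counterscreen for TLR4-MyD88 inhibitors; 0% = DMSO and 100% = clavulanic acid full inhibition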
The depositor's hits bear a star; nt = not tested or not shown.

SMILES	NTR1 agonist	TLR4-MyD88 BLA	ABHD5-PLIN5 inh	TLR9-MyD88 block	Beta2AR agonist	NOD2 RIPK2 PPI	TLR4 MyD88 cnf	BLA inh HeLa
Cc1cccc(C2(c3cccc(C)c3)OC(=O)c3ccccc32)c1	6.0	-10.1	-6.0	6.0	-6.5	-20.6	nt	nt
O=C(NCc1ccccc1C(F)(F)F)c1cccc2c1C(=O)c1ccc(N3CCOCC3)cc1S2(=O)=O	1.3	nt	0.3	4.3	17.7	-1.3	nt	nt
C#CCOCCOCCOCCNc1nc(N2CCN(C(=O)CCCCCCCCCCNC(=O)[C@H]([C@@H](C)CC)n3cc(CCCCN=C(N)N)nn3)CC2)nc(N2CCN(C(=O)CCCCCCCCCCNC(=O)[C@H](CCCN=C(N)N)n3cc(C[C@@H](C)CC)nn3)CC2)n1	3.2	nt	nt	nt	nt	nt	nt	nt
Cc1ccc(S(=O)(=O)Nc2cc(C(F)(F)F)ccc2N2CCOCC2)cc1C	12.4	70.2*	5.1	6.2	5.0	-7.1	-1.4	0.7
O=S(=O)(Nc1cc(Sc2cccc3cccnc23)c(O)c2ccccc12)c1ccc(F)cc1	nt	29.5*	nt	nt	nt	nt	25.4*	31.9*
N=C1/C(=C\c2ccc(-c3ccc(C(=O)O)cc3)o2)C(=O)N=C2SC=C(c3ccccc3)N12	nt	nt	-0.7	-8.1	6.2	-6.0	nt	nt
O=S1(=O)N[C@@H](Cc2ccccc2)COc2cc(N3CCSCC3)ccc21	nt	nt	-6.0	nt	nt	-3.3	nt	nt
Cc1ccc(-c2nc3ccc(C)cn3c2Cc2ccsc2)cc1	nt	nt	3.8	nt	nt	9.5	nt	nt
O=C1c2cccc3c(N4CCCCC4)ccc(c23)C(=O)N1c1ccc(O)cc1	-3.2	31.0*	2.1	12.2	-69.1	14.3	30.1*	47.7*
COc1ccc(-c2ccc3c(N)c(C(=O)c4ccc(OC)c(OC)c4)sc3n2)cc1	2.7	27.3*	0.1	9.0	31.4	17.9	22.8	45.0*
N#Cc1sc2nc(-c3cccs3)cc(-c3ccccc3)c2c1N	8.6	46.0*	2.9	6.1	-9.5	7.8	47.5*	81.5*
CCOc1ccc2nc(N(CCCN(C)C)C(=O)c3ccc4c(c3)CCCC4)sc2c1	5.7	nt	12.3	0.7	8.3	-3.2	nt	nt
COc1ccc(NC(=O)Nc2ccc3c(c2)C(=O)N([C@H](C)CO)C[C@@H](C)[C@@H](CN(C)C(=O)C2CCCCC2)OCCCC[C@H](C)O3)cc1	nt	nt	-3.1	5.9	nt	8.3	nt	nt
CCOC(=O)c1c(C)nc2c(C#N)cnn2c1C	-0.1	25.4*	-0.8	-8.3	-7.8	-3.7	-3.8	13.8
COc1cccc(C(=O)/C=C/Nc2cc(C)ccc2O)c1	24.6	26.6*	-0.7	16.7	4.3	4.1	12.8	24.4
COc1ccc(-c2c3c(nc4sc(C(=O)Nc5ccccc5)c(N)c24)CCC3)cc1	2.7	25.3*	-3.7	9.1	0.6	8.1	36.0*	57.7*
O=C(c1cccc(-c2nnc(-c3ccccc3)o2)c1)N1CCCCC1	-0.2	28.0*	6.7	-4.5	-0.6	8.7	-11.7	4.8
O=C(Sc1cccc2cccnc12)c1ccc(F)cc1	5.9	28.7*	nt	nt	nt	nt	26.4*	39.9*
CCCCOC(=O)CSc1nnc(-c2cc(OC)c(OC)c(OC)c2)o1	3.0	25.9*	-6.8	-1.4	12.1	-2.1	17.1	-7.7
O=S1(=O)CC(N2CCN(CC3CC3)CC2)CN1CCc1ccccc1 (centres undefined)	nt	nt	3.5	nt	nt	-10.5	nt	nt
Cc1ccc(/C=C2/NC(=O)N(c3ccccc3)C2=O)o1	-1.2	19.2	19.4	2.0	9.7	6.4	nt	nt
COc1ccc(C)cc1S(=O)(=O)N1CCN(S(=O)(=O)c2cc(C)ccc2OC)C(C)C1 (centres undefined)	1.2	26.9*	-1.6	1.5	4.5	-0.4	-1.6	9.5
CCc1nc2c(OCc3cc(Cl)cc(Cl)c3)cccn2c1N(C=O)Cc1ccccc1	nt	nt	2.4	nt	nt	3.6	nt	nt
